Reference: ChEMBL document CHEMBL4513139, “CO-ADD screening of University of Strathclyde (UK) compounds”
Potency and affinity values are given separately.

Tested on: Candida albicans
Settings: 32 ug/mL

Structure (SMILES)	Inhibition [%]
CC(=O)N(C(C)=O)c1cc(C(=O)Nc2cc(C(=O)NCCC(=N)N)n(C)c2)n(C)c1.O=C(O)C(F)(F)F	3.85
CC(C)CCc1sc(NC(=O)c2cc(NC(=O)c3ccc(/C=C/c4cc5ccccc5nc4On4nnc5ccccc54)cc3)cn2C)nc1C(=O)NCCN1CCOCC1.O=C(O)C(F)(F)F	12.3
CC(C)CCc1sc(NC(=O)c2cc(NC(=O)c3ccc(/C=C/c4cc5ccccc5nc4Cl)cc3)cn2C)nc1C(=O)NCCN1CCOCC1.O=C(O)C(F)(F)F	2.62
Cc1ncc(Cn2cc(CCCCO)nn2)c(N)n1	2.99
CCOC(=O)c1cc(NC(=O)c2cc(NC(=O)c3nc(N)sc3C(C)C)cn2C)cn1C	4.33
Cn1cc(NC(=O)c2cc(NC(=O)c3ccc(/C=C/c4cccc(F)c4)cc3)cn2C)cc1C(=O)NCCN1CCOCC1.O=C(O)C(F)(F)F	24.2
CCOC(=O)CCC(NC(=O)c1ccc(NCc2cn(Cc3cnc(C)nc3N)nn2)cc1)C(=O)OCC (configuration not stated)	5.67
Cc1ncc(CNc2ccc(C(C)(C)C)cc2)c(N)n1	-0.83
COC(=O)CCC(=O)Nc1cc(C(=O)Nc2cc(C(=O)NCCN3CCOCC3)n(C)c2)n(C)c1.O=C(O)C(F)(F)F	1.41
Cc1ncc(Cn2cc(CCC(=O)O)nn2)c(N)n1.O=C(O)C(F)(F)F	2.33
CC(C)CCn1cc(NC(=O)c2cc(NC(=O)c3cc(NC(=N)c4ccccc4)cn3C)cn2C)cc1C(=O)NCCCN(C)C.O=C(O)C(F)(F)F.O=C(O)C(F)(F)F	0.79
Cc1ncc(CO)c(N)n1	-0.12
CC(C)c1sc(N)nc1C(=O)Nc1cc(C(=O)Nc2cc(C(=O)NCCN3CCOCC3)n(C)c2)n(C)c1.O=C(O)C(F)(F)F	3.25
Cc1ncc(Cn2cc(CCCO)nn2)c(N)n1	0.26
Cc1ncc(Cn2cc(CCCN)nn2)c(N)n1.Cl	3.42
COc1cccc(C(=N)Nc2cc(C(=O)Nc3cc(C(=O)Nc4cn(CCCN(C)C)cn4)n(C)c3)n(C)c2)c1.O=C(O)C(F)(F)F.O=C(O)C(F)(F)F	0.2
CCOC(=O)c1cc(NC(=O)c2cc(NC(=O)c3nc(N)sc3CCC(C)C)cn2C)cn1C	2.98
CC(C)CCc1sc(NC(=O)c2cc(NC(=O)c3cc(NC(=O)CCC(=O)O)cn3C)cn2C)nc1C(=O)NCCCN(C)C.O=C(O)C(F)(F)F	2.8
CN(C)CCCNC(=O)c1cc(NC(=O)c2cc(NC(=O)c3cc(NC(=N)c4ccccc4)cn3C)cn2C)cn1C.O=C(O)C(F)(F)F.O=C(O)C(F)(F)F	0.01
Cc1ncc(CNc2ccc(F)cc2)c(N)n1	4.55
Cn1cc(NC(=O)c2cc(NC(=O)c3sc(N)nc3C(F)(F)F)cn2C)cc1C(=O)NCCC(=N)N.O=C(O)C(F)(F)F	5.72
CC(C)c1sc(N)nc1C(=O)Nc1cc(C(=O)NCCN2CCOCC2)n(C)c1.O=C(O)C(F)(F)F	3.26
COc1ccc(CC(=O)Nc2cc(C(=O)Nc3cc(C(=O)Nc4cn(CCCN(C)C)cn4)n(C)c3)n(C)c2)cc1.O=C(O)C(F)(F)F	1.27
COCCOC1CCN(C(=O)c2cc(NC(=O)c3cc(NC(=O)c4ccc(/C=C/c5ccc(OC)cc5)cc4)cn3C)cn2C)CC1.O=S(=O)(O)O	3.1
Cc1ncc(Cn2cc(CCO)nn2)c(N)n1	0.2
Cc1ncc(Cn2cc(CO)nn2)c(N)n1	1.92
COCCOC1CCN(C(=O)c2cc(NC(=O)c3cc(NC(=O)c4ccc(/C=C/c5cnc6ccccc6c5)cc4)cn3C)cn2C)CC1	3.83
COc1ccc(/C=C(/C(=O)Nc2cc(C(=O)Nc3cc(C(=O)NCCCN(C)C)n(C)c3)n(C)c2)c2ccc(OC)cc2)cc1.O=C(O)C(F)(F)F	1.83
CC(C)n1cc(NC(=O)c2cc(NC(=O)c3cc(NC=O)cn3C(C)C)cn2C)cc1C(=O)NCCCN(C)C.O=C(O)C(F)(F)F	-1.38

Tested on: Cryptococcus neoformans
Settings: Concentration 32 ug.mL-1; ASSAY_TEST Inhibition of Fungal Growth; detection method Resazurin; Absorption (OD600-OD570); plate type 384well; NBS; CORNING #3640

Structure (SMILES)	Inhibition [%]
CC(=O)N(C(C)=O)c1cc(C(=O)Nc2cc(C(=O)NCCC(=N)N)n(C)c2)n(C)c1.O=C(O)C(F)(F)F	87.54
CC(C)CCc1sc(NC(=O)c2cc(NC(=O)c3ccc(/C=C/c4cc5ccccc5nc4On4nnc5ccccc54)cc3)cn2C)nc1C(=O)NCCN1CCOCC1.O=C(O)C(F)(F)F	0.39
CC(C)CCc1sc(NC(=O)c2cc(NC(=O)c3ccc(/C=C/c4cc5ccccc5nc4Cl)cc3)cn2C)nc1C(=O)NCCN1CCOCC1.O=C(O)C(F)(F)F	-70.82
Cc1ncc(Cn2cc(CCCCO)nn2)c(N)n1	-60.21
CCOC(=O)c1cc(NC(=O)c2cc(NC(=O)c3nc(N)sc3C(C)C)cn2C)cn1C	-54.98
CCOC(=O)CCC(NC(=O)c1ccc(NCc2cn(Cc3cnc(C)nc3N)nn2)cc1)C(=O)OCC (configuration not stated)	-67.67
Cc1ncc(CNc2ccc(C(C)(C)C)cc2)c(N)n1	-46.61
COC(=O)CCC(=O)Nc1cc(C(=O)Nc2cc(C(=O)NCCN3CCOCC3)n(C)c2)n(C)c1.O=C(O)C(F)(F)F	-63.38
Cc1ncc(Cn2cc(CCC(=O)O)nn2)c(N)n1.O=C(O)C(F)(F)F	-50.97
CC(C)CCn1cc(NC(=O)c2cc(NC(=O)c3cc(NC(=N)c4ccccc4)cn3C)cn2C)cc1C(=O)NCCCN(C)C.O=C(O)C(F)(F)F.O=C(O)C(F)(F)F	-53.65
Cc1ncc(CO)c(N)n1	-45.32
CC(C)c1sc(N)nc1C(=O)Nc1cc(C(=O)Nc2cc(C(=O)NCCN3CCOCC3)n(C)c2)n(C)c1.O=C(O)C(F)(F)F	-112.04
Cc1ncc(Cn2cc(CCCO)nn2)c(N)n1	-29.76
Cc1ncc(Cn2cc(CCCN)nn2)c(N)n1.Cl	-41.75
COc1cccc(C(=N)Nc2cc(C(=O)Nc3cc(C(=O)Nc4cn(CCCN(C)C)cn4)n(C)c3)n(C)c2)c1.O=C(O)C(F)(F)F.O=C(O)C(F)(F)F	-90.24
CCOC(=O)c1cc(NC(=O)c2cc(NC(=O)c3nc(N)sc3CCC(C)C)cn2C)cn1C	-84.96
CC(C)CCc1sc(NC(=O)c2cc(NC(=O)c3cc(NC(=O)CCC(=O)O)cn3C)cn2C)nc1C(=O)NCCCN(C)C.O=C(O)C(F)(F)F	-103.67
CN(C)CCCNC(=O)c1cc(NC(=O)c2cc(NC(=O)c3cc(NC(=N)c4ccccc4)cn3C)cn2C)cn1C.O=C(O)C(F)(F)F.O=C(O)C(F)(F)F	-106.51
Cc1ncc(CNc2ccc(F)cc2)c(N)n1	-57.63
Cn1cc(NC(=O)c2cc(NC(=O)c3sc(N)nc3C(F)(F)F)cn2C)cc1C(=O)NCCC(=N)N.O=C(O)C(F)(F)F	-104.75
CC(C)c1sc(N)nc1C(=O)Nc1cc(C(=O)NCCN2CCOCC2)n(C)c1.O=C(O)C(F)(F)F	-97.94
COc1ccc(CC(=O)Nc2cc(C(=O)Nc3cc(C(=O)Nc4cn(CCCN(C)C)cn4)n(C)c3)n(C)c2)cc1.O=C(O)C(F)(F)F	-97.5
COCCOC1CCN(C(=O)c2cc(NC(=O)c3cc(NC(=O)c4ccc(/C=C/c5ccc(OC)cc5)cc4)cn3C)cn2C)CC1.O=S(=O)(O)O	97.19
Cc1ncc(Cn2cc(CCO)nn2)c(N)n1	-50.84
Cc1ncc(Cn2cc(CO)nn2)c(N)n1	-37.01
COCCOC1CCN(C(=O)c2cc(NC(=O)c3cc(NC(=O)c4ccc(/C=C/c5cnc6ccccc6c5)cc4)cn3C)cn2C)CC1	112.33
COc1ccc(/C=C(/C(=O)Nc2cc(C(=O)Nc3cc(C(=O)NCCCN(C)C)n(C)c3)n(C)c2)c2ccc(OC)cc2)cc1.O=C(O)C(F)(F)F	-5.3
CC(C)n1cc(NC(=O)c2cc(NC(=O)c3cc(NC=O)cn3C(C)C)cn2C)cc1C(=O)NCCCN(C)C.O=C(O)C(F)(F)F	-103.79
